Results as given in PubChem BioAssay AID1159580 (chemical genetic matrix, 2015).
The whole screen tested about 5,500 compounds, of which about 2,000 (36%) were called active. Roughly 18% stayed inconclusive and do not appear here. No stated cut-off is given here; in the data, active means normalized growth mostly below about 0.91 (no sharp cut-off); inconclusive means no clear call, values can overlap the other calls; inactive means mostly above about 0.92. Some of the results follow.

Test: chemical genetic growth profiling, strain panel (AID 1159580);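 further: tested at 20 µM; growth read once vehicle control cultures reached saturation at 30 °C; 1 = growth at the plate median or of vehicle wells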
Settings: S. cerevisiae deletion strains, growth OD

Measured: normalized growth

CC(=O)O[C@@H]1CC(=O)[C@@]2(C)C(CC(=O)[C@]3(C)C2CC[C@@]2(C)[C@H](c4ccoc4)OC(=O)C4OC423)C1(C)C (some centres undefined)
inactive: locus YBR021W, strain FUR4, stronger effect = lower value 0.98 | locus YBR229C, strain ROT2, stronger effect = lower value 0.991 | locus YCL029C, strain bik1, stronger effect = lower value 1.01 | locus YDL035C, strain GPR1, stronger effect = lower value 0.987 | locus YDL074C, strain BRE1, stronger effect = lower value 0.976 | locus YDL101C, strain DUN1, stronger effect = lower value 0.996 | locus YDL134C, strain PPH21, stronger effect = lower value 1.01 | locus YDL185W, strain tfp1, stronger effect = lower value 1.02 | locus YDL192W, strain arf1, stronger effect = lower value 1.01 | locus YDR101C, strain arx1, stronger effect = lower value 1 | locus YDR162C, strain NBP2, stronger effect = lower value 1 | locus YDR318W, strain mcm21, stronger effect = lower value 1 | locus YDR388W, stronger effect = lower value 1.01 | locus YDR502C, strain sam2, stronger effect = lower value 1 | locus YEL061C, strain CIN8, stronger effect = lower value 0.998 | locus YER110C, stronger effect = lower value 1.01 | locus YER155C, strain BEM2, stronger effect = lower value 1 | locus YER167W, strain BCK2, stronger effect = lower value 0.993 | locus YGL078C, strain dbp3, stronger effect = lower value 1.01 | locus YGL086W, strain mad1, stronger effect = lower value 1.01 | locus YGL248W, strain PDE1, stronger effect = lower value 0.995 | locus YGR135W, strain pre9, stronger effect = lower value 1 | locus YGR229C, strain SMI1, stronger effect = lower value 0.988 | locus YGR252W, strain gcn5, stronger effect = lower value 0.976 | locus YHR079C, strain IRE1 (second series), stronger effect = lower value 1.01 | locus YHR094C, strain hxt1, stronger effect = lower value 1 | locus YHR129C, strain ARP1, stronger effect = lower value 1 | locus YHR200W, strain rpn10, stronger effect = lower value 1 | locus YIL066C, strain RNR3, stronger effect = lower value 1 | locus YIL073C, strain SPO22, stronger effect = lower value 1.04 | locus YIL125W, strain kgd1, stronger effect = lower value 1 | locus YIR030C, strain dcg1, stronger effect = lower value 1.01 | locus YJL095W, strain BCK1, stronger effect = lower value 0.963 | locus YJL134W, strain LCB3, stronger effect = lower value 0.999 | locus YJL168C, strain set2, stronger effect = lower value 1.01 | locus YJL187C, strain SWE1 (second series), stronger effect = lower value 0.996 | locus YKL009W, strain mrt4, stronger effect = lower value 1.01 | locus YKL068W, stronger effect = lower value 1.01 | locus YKL085W, strain MDH1 (second series), stronger effect = lower value 1.03 | locus YKL085W, strain MDH1, stronger effect = lower value 1.03 | locus YKL190W, strain CNB1, stronger effect = lower value 1 | locus YKR001C, strain vps1, stronger effect = lower value 1.01 | locus YLR039C, strain RIC1, stronger effect = lower value 1.02 | locus YLR058C, strain SHM2, stronger effect = lower value 0.998 | locus YLR102C, strain apc9, stronger effect = lower value 1.01 | locus YLR262C, strain YPT6, stronger effect = lower value 1.05 | locus YLR268W, strain sec22, stronger effect = lower value 0.998 | locus YLR371W, strain rom2, stronger effect = lower value 1 | locus YLR418C, strain cdc73, stronger effect = lower value 0.996 | locus YML016C, strain PPZ1, stronger effect = lower value 1 | locus YML032C, strain rad52, stronger effect = lower value 1.01 | locus YML124C, strain tub3, stronger effect = lower value 1.01 | locus YMR078C, strain ctf18, stronger effect = lower value 1.02 | locus YMR223W, strain ubp8, stronger effect = lower value 1.01 | locus YMR307W, strain GAS1, stronger effect = lower value 0.994 | locus YNL067W, strain RPL9B, stronger effect = lower value 0.997 | locus YNL233W, strain BNI4, stronger effect = lower value 0.993 | locus YNL250W, strain rad50, stronger effect = lower value 1.04 | locus YNL271C, strain bni1, stronger effect = lower value 1 | locus YNL298W, strain CLA4, stronger effect = lower value 1.01 | locus YNL307C, strain MCK1, stronger effect = lower value 1.03 | locus YNL322C, strain KRE1, stronger effect = lower value 1 | locus YNR052C, strain pop2, stronger effect = lower value 1.01 | locus YOL006C, strain TOP1, stronger effect = lower value 0.912 | locus YOL012C, strain htz1 0.729 | locus YOL147C, strain pex11, stronger effect = lower value 1 | locus YOR061W, strain CKA2, stronger effect = lower value 1 | locus YOR069W, strain VPS5, stronger effect = lower value 0.996 | locus YOR136W, strain idh2, stronger effect = lower value 1.02 | locus YOR144C, strain elg1, stronger effect = lower value 1.01 | locus YOR184W, strain ser1, stronger effect = lower value 1.02 | locus YOR316C, strain cot1, stronger effect = lower value 1.01 | locus YPL055C, strain LGE1, stronger effect = lower value 0.989 | locus YPL241C, strain CIN2, stronger effect = lower value 0.997 | locus YPR119W, strain clb2, stronger effect = lower value 1.02 | locus YPR141C, strain kar3, stronger effect = lower value 1.01 | locus YPR163C, strain tif3, stronger effect = lower value 1.01 | locus YPR167C, strain met16, stronger effect = lower value 1.02 | strain wtn01, stronger effect = lower value 1.01
